Reference: paper PMC7819943, “Rice protein-binding microarrays: a tool to detect cis-acting elements near promoter regions in rice”
The full ranking holds about 68,000 sequences; the median of “fluorescence intensity (a.u.)” is about 9,100, and the highest 2% start at about 16,000. This excerpt belongs to a sample that is enriched for the highest values.

Each sequence was assayed against OsWRKY34 (Oryza sativa, UniProt Q0JBA9 1-250) (assay: protein-binding microarray (RPBM); PBS, 2% BSA, 51.3 ng/ul salmon testes DNA, 50 uM zinc acetate, 200 nM TF, 25 C, 1 h; high values mean tight binding). Details: protein: recombinant; tags: N-terminal polyhistidine and DsRed monomer fusion (pET32a); label: CyDye5-dUTP incorporated in the synthesized complementary strand; 3' TTTTT single-stranded linker to array surface; dsDNA, one strand shown.
Chain of OsWRKY34 (Q0JBA9 entry or part of it): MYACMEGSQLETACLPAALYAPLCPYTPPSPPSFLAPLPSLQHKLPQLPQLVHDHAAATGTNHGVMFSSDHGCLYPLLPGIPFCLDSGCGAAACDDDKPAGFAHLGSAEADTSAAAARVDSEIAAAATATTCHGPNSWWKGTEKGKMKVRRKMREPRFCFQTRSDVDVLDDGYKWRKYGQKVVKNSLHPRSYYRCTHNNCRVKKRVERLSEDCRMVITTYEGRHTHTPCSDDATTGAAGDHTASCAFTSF
In short: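 Using Ni–NTA, transcription factors fused N-terminally to polyhistidine and DsRed were purified after expression in E. coli BL21-CodonPlus. These were incubated at 200 nM with a blocked, double-stranded custom Agilent array for 1 h at 25 °C in a buffer containing 50 µM zinc acetate, and the array was washed. The binding signal is per-feature fluorescence intensity (arbitrary units) on an Axon 4000B scanner.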

Sequence	binding signal
ATTTCCAAGCTCTCTTTGCAGTTACTCCTCGGTGTGCTCCCGGAGTCACCTAGTGCAG	8250 fluorescence intensity (a.u.)
AAAGTGATGTGGTGGTGGAGTTGTGGGTATATGATTTTATCGGAGTCACCTAGTGCAG	8790 fluorescence intensity (a.u.)
TTTGACATCATTGACTTTTTAGCACATATTTGACCGTTCGCGGAGTCACCTAGTGCAG	14400 fluorescence intensity (a.u.)
CGGCGGAGGAGGAGGTTTCTTGCTCGTTTCTTGGGTTGCGCGGAGTCACCTAGTGCAG	10800 fluorescence intensity (a.u.)
ACGGGGCGCATTTATTCATCCCCACCTTTGTTCATCAGTTCGGAGTCACCTAGTGCAG	11600 fluorescence intensity (a.u.)
CGGACCCCATACACCTCCGCCCGATTCCCGACGCAAATCCCGGAGTCACCTAGTGCAG	9260 fluorescence intensity (a.u.)
GGTTCTTCTGAGCGGGGCCGGGGCGGGGCGGCAGCTGGGGCGGAGTCACCTAGTGCAG	30000 fluorescence intensity (a.u.)
GTGGACTTTTTTCCTTCTCCTTTTCCTTTGTGTTGTTTCGCGGAGTCACCTAGTGCAG	8860 fluorescence intensity (a.u.)
TGGAAGTCTGGAAGGCGCTGTACCTTCGTCTCGCCCGTCACGGAGTCACCTAGTGCAG	8650 fluorescence intensity (a.u.)
TCCTACACCACCCCGTTCTCGCGCCCATCGATCCAACCGACGGAGTCACCTAGTGCAG	8920 fluorescence intensity (a.u.)
ATATAAGGGATTTTGAGTTTTTGATTGCAACGTTTGACCACGGAGTCACCTAGTGCAG	8550 fluorescence intensity (a.u.)
ATTTCTTGAACAGTTAAATACTTATAAATCCTTCACTTTTCGGAGTCACCTAGTGCAG	8050 fluorescence intensity (a.u.)
GGATGAGGAGGAGGGTGTGGAGGAGGAGGAGGAGGAGGTGCGGAGTCACCTAGTGCAG	11500 fluorescence intensity (a.u.)
TCTCCTCTTCTTTTTCTTCCTTCCTTTTACTCGCTCGCTCCGGAGTCACCTAGTGCAG	9930 fluorescence intensity (a.u.)
ACGACGACGACGACGACGCAACCCCGCGGCGCGCGCCGGCCGGAGTCACCTAGTGCAG	8430 fluorescence intensity (a.u.)
TTTTTGGGTTGGGTTGGGGACGCGCTGTTTCGACGTGGGGCGGAGTCACCTAGTGCAG	19000 fluorescence intensity (a.u.)
ATTTTTTATTTCTTTTGTTTCAAATTTCAGTTCTTTTTATCGGAGTCACCTAGTGCAG	9720 fluorescence intensity (a.u.)
AAAAAAATCTCGTTGTTACTGTCTATAGATCACTATATTACGGAGTCACCTAGTGCAG	8570 fluorescence intensity (a.u.)
CGGTTTGGGCTCTTTTGGCTGTTCCATGGCGACGAGGCGCCGGAGTCACCTAGTGCAG	8320 fluorescence intensity (a.u.)
GGTAAAACATGTTGGATTTTATTTTGGTGGGATGTGCAATCGGAGTCACCTAGTGCAG	9620 fluorescence intensity (a.u.)
GGTTGTAATCTATAGGGGTCCTTGTATAGAAATATCGTTTCGGAGTCACCTAGTGCAG	8880 fluorescence intensity (a.u.)

Sequence	binding signal
TCTATATTGCTATTTTCATTTTAAAACTATTTCTTGCCACCGGAGTCACCTAGTGCAG	10300 fluorescence intensity (a.u.)
TTTTATGTTTGTTGGTTGTTGAGTTTATGTGATTATATTTCGGAGTCACCTAGTGCAG	9050 fluorescence intensity (a.u.)
TTTACATATCTATCTTTTTTTTTTGTTTTTTCTCGCTTTTCGGAGTCACCTAGTGCAG	8460 fluorescence intensity (a.u.)
CTCCTCGCCTTCTTCTCCATCTCCATCTCGCATCTTCTCTCGGAGTCACCTAGTGCAG	11400 fluorescence intensity (a.u.)
TTCAAAATGTTTGATACCGTTGACTTTTTAGCACATTTTGCGGAGTCACCTAGTGCAG	29400 fluorescence intensity (a.u.)
CTCTCTTTCTTCTTTGTGTCTTTGTTTCTTTTCTTTTTTCCGGAGTCACCTAGTGCAG	14700 fluorescence intensity (a.u.)
ATTCCGGTCATTTACGCGCTTTTAGCTTTGCCCTTCATTTCGGAGTCACCTAGTGCAG	17200 fluorescence intensity (a.u.)
GCTCCCTGCTGCCATATCCTATCATCTCCTCTCTTCCTCTCGGAGTCACCTAGTGCAG	8540 fluorescence intensity (a.u.)
CGCCGTTGACTTTTCATATAATATTTAACAATTCGCTTTACGGAGTCACCTAGTGCAG	36800 fluorescence intensity (a.u.)
CGCTTTCCTCTGTTTCTCCGCCGCGCTCGTTCGTCGTCTCCGGAGTCACCTAGTGCAG	21400 fluorescence intensity (a.u.)
GATCATCTGTTCCACCCGCCACCCGCCACCCGCCACAATCCGGAGTCACCTAGTGCAG	13200 fluorescence intensity (a.u.)
TGGTGGTGAGGAGGAGGAGGAGGAGGGCGGGGTCGTCGTCCGGAGTCACCTAGTGCAG	16200 fluorescence intensity (a.u.)
TCTCTTTCTCTCTCTCCTCTTCTTCCTTGGCGAGTTGTGCCGGAGTCACCTAGTGCAG	8080 fluorescence intensity (a.u.)
TGGTGGAGAAGCTAATGAAGAGGGTGTTTTGTTGACTATGCGGAGTCACCTAGTGCAG	8500 fluorescence intensity (a.u.)
CCCATCAACCGCCAAAGACTTCCCGCGCGCGTCTACATATCGGAGTCACCTAGTGCAG	8450 fluorescence intensity (a.u.)
AAAATTTTTCTATTCAATTCTTTTCGTTTTTGGACCTCTCCGGAGTCACCTAGTGCAG	8660 fluorescence intensity (a.u.)
CACCTTGACTCAGCGTGGTTGACTCTAGTCAACTTGTCACCGGAGTCACCTAGTGCAG	10400 fluorescence intensity (a.u.)
TTGGGTTGGGTTGGTGAGGTGGGGAGATGGTTTGGTGAGGCGGAGTCACCTAGTGCAG	17300 fluorescence intensity (a.u.)
TTTTTTTTACCGGCCTAGTTGACCACCAACCAAGCAGTACCGGAGTCACCTAGTGCAG	10100 fluorescence intensity (a.u.)
GCCGCGGCGGAGCTCCCGTTTCCGTTGCCGTCTCCGGCGCCGGAGTCACCTAGTGCAG	11000 fluorescence intensity (a.u.)
GAGGAAACATCTATCCCGGTCAAAGCCTGAGCATGTACACCGGAGTCACCTAGTGCAG	8210 fluorescence intensity (a.u.)
